Reference: PubChem BioAssay (NCI)
Compounds without any hit were thinned out: in the full panel of roughly 83,000, 20% have a hit.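 Testing used 96-well plates and a 48-hour single-concentration exposure. Example: -40 means 40% of the starting cells died.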 Values without a mark were called inactive. Activity calls are given as the source filed them. How the source made its calls: active means growth percent below 10; inactive means the rest.

Key:
Assay in all cases: NCI-60 one-dose screen, 48 h (100 = growth as untreated, 0 = no growth, -100 = all killed)
Conditions in all cases: 10 µM unless noted
T-47D breast = tested on: T-47D breast
BT-549 breast = tested on: BT-549 breast
MDA-MB-435 melanoma = tested on: MDA-MB-435 melanoma
SW-620 colon = tested on: SW-620 colon
MCF7 breast = tested on: MCF7 breast
HCT-116 colon = tested on: HCT-116 colon
HCC-2998 colon = tested on: HCC-2998 colon
KM12 colon = tested on: KM12 colon

Compound	growth (T-47D breast)	growth (BT-549 breast)	growth (MDA-MB-435 melanoma)	growth (SW-620 colon)	growth (MCF7 breast)	growth (HCT-116 colon)	growth (HCC-2998 colon)	growth (KM12 colon)
Cc1nnc(-n2c(O)cc(=O)n(-c3ccccc3)c2=S)nc1/C=C/c1ccc(N(C)C)cc1	38%	63.1%	24.8%	67.2%	21.6%	56.1%	63.7%	47.9%
CCc1n(Cc2ccc3ccccc3c2)cc[n+]1Cc1ccc2ccccc2c1	-10.2% (active)	-2.05% (active)	-22.1% (active)	16%	2.44% (active)	4.69% (active)	-6.82% (active)	-52.2% (active)
O=c1oc2ccc([N+](=O)[O-])cc2cc1Br	101%	112%	104%	98.1%	97.7%	105%	114%	107%
CCN(CC)CCOc1ccc(-c2c(-c3ccccc3)c(=O)oc3ccccc23)cc1	47%	69.3%	100%	87.3%	89.6%	65.6%	99.1%	100%
Cc1ccc(-c2cc(-c3ccc(Cl)cc3)nc(NC(=O)c3cccnc3)n2)cc1	96.3%	117%	99.8%	102%	86.3%	98.9%	115%	99.8%
CC(C)c1ccc(NC(=O)Nc2ccc(NC(=O)CCCC(=O)NOCc3ccccc3)cc2)cc1	59.3%	106%	89.1%	107%	80.2%	93.4%	66%	94.4%
CCOC(=O)c1cn2ncnc(Oc3ccc(NC(=O)NC4CCCCC4)c(Cl)c3)c2c1C	85%	90.4%	85.6%	81.6%	51.7%	81.4%	94.6%	96.9%
CC(C)N1CN2C(=S)NC3C2N(C1)C(=S)N3C (stereo not drawn)	92.4%	124%	104%	101%	93%	105%	113%	94.4%
CS(=O)(=O)Nc1cc(-c2ccc3ncnc(Nc4ccc5c(cnn5Cc5ccccn5)c4)c3c2)cnc1Cl	18.5%	56.7%	77.5%	84.3%	36%	92.9%	80.4%	95.4%
N#Cc1cccc(-c2c(-c3ccc4ccccc4c3)oc3ccccc3c2=O)c1	45.1%	34.1%	-26.8% (active)	14.6%	20.3%	12.4%	68.8%	25.9%
O=c1c2cc(-c3ccccc3)sc2nc2sc(-c3ccccc3)nn12	99.3%	118%	105%	103%	97.6%	102%	101%	101%
O=C(Cn1cc(CN2C(=O)c3ccccc3S2(=O)=O)nn1)Nc1nc2ccccc2s1	88.1%	97.9%	112%	105%	91.1%	88%	113%	103%
O=C(CCCCC1CCSS1)Nc1ncnc2n[nH]c(-c3ccc(Oc4ccccc4)cc3)c12 (stereo not drawn)	73.7%	118%	-28.4% (active)	111%	43.2%	36.7%	103%	70.5%
CC(C)N1CCN(Cc2ccc3c(NNC(=O)c4ccccc4)nc4cc(F)ccc4n23)CC1	20.3%	45.6%	30.5%	24.9%	9.7% (active)	24.5%	25%	23.1%
Cn1c(=O)c2c(nc(NC3=NS(=O)(=O)c4ccccc43)n2CC(=O)N2CCc3ccccc32)n(C)c1=O	91.3%	91.7%	101%	95.2%	103%	97.9%	96.9%	107%
O=C(CSc1nc2ccc([N+](=O)[O-])cc2[nH]1)Nc1cccc(C(F)(F)F)c1	6.1% (active)	16.5%	13.8%	28.2%	15.7%	12.8%	30.7%	17.1%

Compound	growth (T-47D breast)	growth (BT-549 breast)	growth (MDA-MB-435 melanoma)	growth (SW-620 colon)	growth (MCF7 breast)	growth (HCT-116 colon)	growth (HCC-2998 colon)	growth (KM12 colon)
C/C(=N/O)c1ccc(F)cc1	91.4%	88.2%	112%	48.6%	54.3%	51.9%	130%	106%
N#C/C(=C/c1ccc([N+](=O)[O-])cc1)n1nnc2cc(F)c(F)cc21	11.6%	77.3%	64.2%	59.7%	8.8% (active)	5.65% (active)	70.5%	13.1%
Cc1ccc2c3c(c(=O)[nH]c2c1)C1(C(C#N)=C(N)O3)c2cc(Br)ccc2-c2ccc(Br)cc21	-29.6% (active)	61.8%	42.8%	-36.5% (active)	-42.6% (active)	10%	-4.73% (active)	6.52% (active)
CCNc1cc(-c2cccc(OC(F)(F)F)c2)nc2ccc(N3CCCC3)cc12	-24.6% (active)	75.2%	2.21% (active)	4.43% (active)	3.29% (active)	-15.9% (active)	6.29% (active)	4.19% (active)
N#CC1=C(N)Oc2c(sc3c(F)cccc23)C1c1ccc(F)cc1 (stereo not drawn)	42.5%	30.9%	-51.7% (active)	35.8%	18.9%	17.4%	57.2%	30.3%
CCOC(=O)Cn1c(O)c(N=Nc2ccc(S(N)(=O)=O)cc2)c2cc(Br)ccc21	78.1%	119%	92%	62.7%	84%	13.9%	95.5%	70.7%
Oc1c(Cl)cc(Cl)cc1/C=N/Nc1nnc(N/N=C/c2cc(Cl)cc(Cl)c2O)c2ccccc12	14.8%	15.7%	14.2%	17.2%	7.3% (active)	10%	33.1%	6.29% (active)
O=c1oc2ccccc2cc1C1=NN=C(SCc2ccccc2)SC1	85.5%	102%	107%	106%	94.3%	99.1%	109%	99.7%
O=C(c1ccccc1)C1C(=O)N2C(=S)N(c3ccccc3)C(=O)C2C1c1ccc(Cl)cc1 (stereo not drawn)	83.1%	88.6%	105%	102%	65.2%	96.6%	94.8%	104%
O=C(CCc1nnc(Cn2cnc3nc[nH]c3c2=O)o1)c1nc2ncccc2[nH]1	94.5%	95.9%	99.5%	96%	97.2%	97.3%	105%	105%
O=CC1(C2(C=O)c3ccccc3-c3ccccc32)c2ccccc2-c2ccccc21	-51% (active)	-74.3% (active)	-57.9% (active)	-29.2% (active)	-52.4% (active)	-60.6% (active)	-41.5% (active)	-44.5% (active)
O=C1/C(=C/c2ccc(-c3ccc(Br)cc3)o2)SC(=S)N1CCc1ccc(O)cc1	58.4%	77.8%	48.8%	81.2%	82.6%	75.2%	93.6%	42.9%
Fc1ccc(Nc2nc3nonc3nc2Nc2ccc(I)cc2)cc1	-26.7% (active)	-6.04% (active)	4.78% (active)	11.2%	1.98% (active)	3.42% (active)	9.77% (active)	2.12% (active)
CN1CCN(c2ccc(C(=O)Nc3cccc(C#Cc4cccc5[nH]nc(N)c45)c3)cc2C(F)(F)F)CC1	-48.3% (active)	71.4%	-88.8% (active)	-73.5% (active)	-71.6% (active)	-83.4% (active)	-75.1% (active)	-57% (active)
O=S(=O)(Nc1ccccc1)c1ccc(C2CC3(Cl)C(Cl)=C(Cl)C2(Cl)C3(Cl)Cl)cc1 (stereo not drawn)	29.4%	76.4%	23.6%	30.7%	23.2%	17.6%	53.5%	22.7%
